The source of these data is PubChem BioAssay (Tox21).

“And” between values parts separate entries of the source, which are not always exact repeats. Identical values can stand only once. Results filed as inconclusive are left out. Some structures have more than one record in an assay (separate samples or runs), and their calls can disagree. The source made the active and inactive calls. The call rests on the fitted dose curve; in most records, active means well fitted curve in the direction sought with a large enough effect in the repeat runs; inconclusive means weak or mixed curves; inactive means no such curve, though single readings can be large; an effect the other way counts as inactive or inconclusive.
On the % scale 0 is the no-effect control and ±100 the full control effect; potency means the concentration at half of the fitted maximal effect.

Aryl hydrocarbon receptor (Homo sapiens), sequence (P35869 whole entry, looked up): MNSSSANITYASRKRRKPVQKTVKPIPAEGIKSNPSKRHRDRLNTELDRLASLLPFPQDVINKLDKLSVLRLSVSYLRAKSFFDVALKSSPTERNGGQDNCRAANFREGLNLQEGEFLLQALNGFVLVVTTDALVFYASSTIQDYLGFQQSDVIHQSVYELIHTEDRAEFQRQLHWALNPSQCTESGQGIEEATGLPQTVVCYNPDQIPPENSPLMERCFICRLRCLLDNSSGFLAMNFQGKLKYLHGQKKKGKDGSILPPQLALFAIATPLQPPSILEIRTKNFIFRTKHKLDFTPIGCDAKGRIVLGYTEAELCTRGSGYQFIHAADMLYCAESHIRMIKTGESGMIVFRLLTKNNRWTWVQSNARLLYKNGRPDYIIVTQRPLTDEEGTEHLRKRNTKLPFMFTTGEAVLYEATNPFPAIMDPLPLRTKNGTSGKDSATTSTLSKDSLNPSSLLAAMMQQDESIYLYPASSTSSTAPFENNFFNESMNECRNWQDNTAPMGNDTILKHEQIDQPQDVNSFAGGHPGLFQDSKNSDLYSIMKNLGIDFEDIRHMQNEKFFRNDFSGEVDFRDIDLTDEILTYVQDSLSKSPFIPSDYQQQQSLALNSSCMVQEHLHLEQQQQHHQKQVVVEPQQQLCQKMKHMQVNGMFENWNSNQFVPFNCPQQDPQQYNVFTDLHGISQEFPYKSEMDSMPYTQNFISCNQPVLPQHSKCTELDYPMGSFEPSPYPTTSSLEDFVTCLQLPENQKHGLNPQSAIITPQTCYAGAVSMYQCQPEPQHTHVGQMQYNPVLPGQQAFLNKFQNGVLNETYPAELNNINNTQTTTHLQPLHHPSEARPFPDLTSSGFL

Tested on in the first assay: not listed separately
Briefly: qHTS assay to identify aromatase inhibitors - cell viability counter screen (AID 743084).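 Further: cells stimulated with testosterone during compound exposure; nearly all actives have a fitted effect of over 55% in size.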 The conditions noted are these: MCF-7 aro ERE viability, CellTiter-Fluor, 24 h; series mostly up to 70.3 µM; activity change, negative = cytotoxicity: at the top concentration. A general note: In qHTS, concentration-response curves come from the screen itself.
Take `O=C1CCCc2c1cc1ccc3cccc4ccc2c1c34`: the “activity change, negative = cytotoxicity” value is 11.5% [at 95 µM] (inactive).
As to `NC(=O)CC[C@@H]1NC(=O)[C@H](Cc2ccccc2)NC(=O)[C@H](Cc2ccc(O)cc2)NC(=O)CCSSC[C@@H](C(=O)N2CCC[C@H]2C(=O)N[C@@H](CCCN=C(N)N)C(=O)NCC(N)=O)NC(=O)[C@H](CC(N)=O)NC1=O`, the Potency entry was “inactive”.
In the case of `C=CC(=O)OCCn1c(=O)n(CCOC(=O)C=C)c(=O)n(CCOC(=O)C=C)c1=O`, the Potency was 13.7 µM (active).
On the same count and under the same terms, to `C[C@H](CCC(=O)O)[C@H]1CC[C@H]2[C@@H]3CC[C@@H]4C[C@H](O)CC[C@]4(C)[C@H]3CC[C@]12C` belongs “inactive”; to `CCCCCCCCCCCC(=O)NCCCN(C)C`, 54.5 µM (active).
On the same count and under the same terms, under `Cc1cc(C2CCCCC2)n(O)c(=O)c1` stands 12.7 µM (active); under `CCCCCCCC[P+](CCCCCCCC)(CCCCCCCC)CCCCCCCC`, 9.63 µM (active).
In the case of `CCCC(c1cc(C(C)(C)C)c(O)cc1C)c1cc(C(C)(C)C)c(O)cc1C`, the Potency was 49.2 µM (active).
Still for that read-out and setting: to `CC/C(=C(\c1ccc(O)cc1)c1ccc(OCCN(C)C)cc1)c1ccccc1` belongs 48.7 µM (active).
Regarding `C[C@@H](NCCCc1cccc(C(F)(F)F)c1)c1cccc2ccccc12`, the Potency is 21.1 µM (active).
On the same count and under the same terms, to `Oc1cccc(-c2c3nc(c(-c4cccc(O)c4)c4ccc([nH]4)c(-c4cccc(O)c4)c4nc(c(-c5cccc(O)c5)c5ccc2[nH]5)CC4)C=C3)c1` belongs 29.8 µM (active) and 21.1 µM (active).
Consider `CC(C)(C)C(=O)OCOC(=O)[C@@H]1N2C(=O)[C@@H](NC(=O)[C@H](N)c3ccccc3)[C@H]2SC1(C)C`, for which the “activity change, negative = cytotoxicity” value is -8.04% [at 32.5 µM] (inactive).
Consider `O=C(Oc1cccc2cccnc12)c1ccccc1`, for which the Potency was 21.1 µM (active).
On to `CCCCC(CC)CN=C(N)NC(N)=NCCCCCCN=C(N)NC(N)=NCC(CC)CCCC` (configuration not stated), for which the Potency was 26.6 µM (active).
`Clc1ccc2cc3ccccc3cc2c1`: the “activity change, negative = cytotoxicity” value was 10.5% (inactive).
The same measure, in the same setting: to `CN(C)c1ccc(C2(c3ccc(N(C)C)cc3)OC(=O)c3cc(N(C)C)ccc32)cc1` belongs -10.2% (inactive).
As to `CC(=O)N1CCN(c2ccc(OC[C@H]3CO[C@](Cn4ccnc4)(c4ccc(Cl)cc4Cl)O3)cc2)CC1`, the Potency result was “inactive and 61.1 µM (active)”.
On to `Cc1[nH]cnc1C[C@H]1CCc2c(C)c3ccccc3n2C1=O`, for which the “activity change, negative = cytotoxicity” value was -0.485% (inactive).
As to `C=CC(=O)OCC(CO)(COCC(COC(=O)C=C)(COC(=O)C=C)COC(=O)C=C)COC(=O)C=C`, the Potency was 1.7 µM (active).
As to `NNc1nc(-c2ccc(N)cc2)cs1`, the Potency is 27.3 µM (active).
In the case of `CC(C)c1ccc2c(c1)CC[C@H]1[C@](C)(CN)CCC[C@]21C`, the Potency is 24.3 µM (active).
On the same count and under the same terms, under `[Cl][Bi]([Cl])([c]1ccccc1)([c]1ccccc1)[c]1ccccc1` stands 7.65 µM (active); under `Cc1cc(CCN2CCN(c3nsc4ccccc34)CC2)cc2c1NC(=O)CC2(C)C`, 24.3 µM (active).
Consider `CCCCN(CCCC)c1ccc(C(=O)c2ccccc2C(=O)O)c(O)c1`, for which the “activity change, negative = cytotoxicity” value is -19.7% [at 95 µM] (inactive).
Regarding `O=C(Nc1cccc(Cl)c1)OCC#CCCl`, the Potency was 24.3 µM (active).
On to `Oc1cc2ccccc2c2ccccc12`, for which the Potency was 8.63 µM (active).
On the same count and under the same terms, to `C=CC(=O)OCC(CO)(COC(=O)C=C)COC(=O)C=C` belongs 2.18 µM (active) and 4.86 µM (active).
Take `C[n+]1cc2c3c(ccc2c2ccc4cc5c(cc4c21)OCO5)OCO3`: the Potency was 21.1 µM (active).
Regarding `COc1ccc(C(=O)/C(Br)=C\C(=O)O)cc1`, the Potency is 17.2 µM (active).
On the same count and under the same terms, under `CCN(Cc1cccnc1)C(=O)c1cccc(Cl)c1[C@]1(C)C(=O)N(Cc2ccc(OC)cc2OC)c2ccc(Cl)cc21` stands 16.1 µM (active).
For the molecule `CS(=O)(=O)CCNCc1ccc(-c2ccc3ncnc(Nc4ccc(OCc5cccc(F)c5)c(Cl)c4)c3c2)o1`, the “activity change, negative = cytotoxicity” value is 4.42% (inactive).
For `CN(C)C(=O)C1(N2CCCCC2)CCN(CC[C@@]2(c3ccc(Cl)c(Cl)c3)CN(C(=O)c3ccccc3)CCO2)CC1`, the Potency is 50.9 µM (active).
On to `CCCCCCCCCCCCc1ccc(O)cc1`, for which the Potency is 61.1 µM (active).
Consider `CCCCCCCCOc1ccccc1C(=O)Nc1ccc(C(=O)OCC[N+](C)(CC)CC)cc1`, for which the “activity change, negative = cytotoxicity” value is -2.52% (inactive).
Take `CC(C)(C)C(=O)OCOC(=O)C1N2C(=O)CC2S(=O)(=O)C1(C)C` (configuration not stated): the “activity change, negative = cytotoxicity” value was -5.35% (inactive).
As to `O=S1(=O)CC(Cl)(Cl)C(Cl)(Cl)C1`, the Potency is 2.17 µM (active).

The next assay addresses Aryl hydrocarbon receptor (Homo sapiens) (UniProt P35869). Briefly: qHTS assay to identify small molecule that activate the aryl hydrocarbon receptor (AhR) signaling pathway (AID 743085). Further: nearly all actives have a fitted effect of over 15% in size.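 On activation: HG2L7.5c1 human HepG2 liver cells with stably integrated DRE-driven firefly reporter.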 The conditions noted are these: HepG2 AhR-luc (HG2L7.5c1), luciferase, 24 h; series mostly up to 70.3 µM; activation: at the top concentration. Summed up:
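24 h compound exposure, 37C, HepG2-derived HG2L7.5c1 cells with DRE-responsive luciferase. Readouts: fluorescence viability, then luminescence at room temperature after 30 min.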
For the molecule `O=C1CCCc2c1cc1ccc3cccc4ccc2c1c34`, the Potency is 69.4 µM (active).
Turning to `NC(=O)CC[C@@H]1NC(=O)[C@H](Cc2ccccc2)NC(=O)[C@H](Cc2ccc(O)cc2)NC(=O)CCSSC[C@@H](C(=O)N2CCC[C@H]2C(=O)N[C@@H](CCCN=C(N)N)C(=O)NCC(N)=O)NC(=O)[C@H](CC(N)=O)NC1=O`, the “activation” value is -1.91% (inactive).
Consider `C=CC(=O)OCCn1c(=O)n(CCOC(=O)C=C)c(=O)n(CCOC(=O)C=C)c1=O`, for which the “activation” value is -2.52% (inactive).
As for `C[C@H](CCC(=O)O)[C@H]1CC[C@H]2[C@@H]3CC[C@@H]4C[C@H](O)CC[C@]4(C)[C@H]3CC[C@]12C`, the Potency result is “inactive”.
For `CCCCCCCCCCCC(=O)NCCCN(C)C`, the “activation” value is -4.2% (inactive).
As for `Cc1cc(C2CCCCC2)n(O)c(=O)c1`, the “activation” value was 2.99% [at 32.5 µM] (inactive).
With `CCCCCCCC[P+](CCCCCCCC)(CCCCCCCC)CCCCCCCC`, the “activation” value is -3.76% (inactive).
Same read-out and setting: under `CCCC(c1cc(C(C)(C)C)c(O)cc1C)c1cc(C(C)(C)C)c(O)cc1C` stands -3.09% [at 95 µM] (inactive).
Same read-out and setting: to `CC/C(=C(\c1ccc(O)cc1)c1ccc(OCCN(C)C)cc1)c1ccccc1` belongs -3.73% [at 95 µM] (inactive); to `C[C@@H](NCCCc1cccc(C(F)(F)F)c1)c1cccc2ccccc12`, -13.8% (inactive); to `Oc1cccc(-c2c3nc(c(-c4cccc(O)c4)c4ccc([nH]4)c(-c4cccc(O)c4)c4nc(c(-c5cccc(O)c5)c5ccc2[nH]5)CC4)C=C3)c1`, -14.6% (inactive).
For `CC(C)(C)C(=O)OCOC(=O)[C@@H]1N2C(=O)[C@@H](NC(=O)[C@H](N)c3ccccc3)[C@H]2SC1(C)C`, the “activation” value was -0.85% [at 32.5 µM] (inactive).
The same measure, in the same setting: to `O=C(Oc1cccc2cccnc12)c1ccccc1` belongs 2.65% (inactive).
With `CCCCC(CC)CN=C(N)NC(N)=NCCCCCCN=C(N)NC(N)=NCC(CC)CCCC` (configuration not stated), the “activation” value is -13.5% (inactive).
Consider `Clc1ccc2cc3ccccc3cc2c1`, for which the “activation” value was 2.31% (inactive).
Still for that read-out and setting: to `CN(C)c1ccc(C2(c3ccc(N(C)C)cc3)OC(=O)c3cc(N(C)C)ccc32)cc1` belongs 1.51% (inactive).
For the molecule `CC(=O)N1CCN(c2ccc(OC[C@H]3CO[C@](Cn4ccnc4)(c4ccc(Cl)cc4Cl)O3)cc2)CC1`, the Potency is 6.68 µM (active).
On the same count and under the same terms, to `Cc1[nH]cnc1C[C@H]1CCc2c(C)c3ccccc3n2C1=O` belongs “inactive”.
`C=CC(=O)OCC(CO)(COCC(COC(=O)C=C)(COC(=O)C=C)COC(=O)C=C)COC(=O)C=C`: the “activation” value is -1.91% (inactive).
In the case of `NNc1nc(-c2ccc(N)cc2)cs1`, the Potency was 12.2 µM (active).
As to `CC(C)c1ccc2c(c1)CC[C@H]1[C@](C)(CN)CCC[C@]21C`, the “activation” value was -0.928% (inactive).
With `[Cl][Bi]([Cl])([c]1ccccc1)([c]1ccccc1)[c]1ccccc1`, the “activation” value was -3.37% (inactive).
The same measure, in the same setting: under `Cc1cc(CCN2CCN(c3nsc4ccccc34)CC2)cc2c1NC(=O)CC2(C)C` stands -8.89% (inactive).
In the case of `CCCCN(CCCC)c1ccc(C(=O)c2ccccc2C(=O)O)c(O)c1`, the “activation” value was 3.46% [at 95 µM] (inactive).
Same read-out and setting: under `O=C(Nc1cccc(Cl)c1)OCC#CCCl` stands 1.62% (inactive).
For the molecule `Oc1cc2ccccc2c2ccccc12`, the Potency was 8.63 µM (active).
As for `C=CC(=O)OCC(CO)(COC(=O)C=C)COC(=O)C=C`, the Potency result is “inactive”.
On the same count and under the same terms, to `C[n+]1cc2c3c(ccc2c2ccc4cc5c(cc4c21)OCO5)OCO3` belongs 6.68 µM (active).
On the same count and under the same terms, to `COc1ccc(C(=O)/C(Br)=C\C(=O)O)cc1` belongs “inactive”.
In the case of `CCN(Cc1cccnc1)C(=O)c1cccc(Cl)c1[C@]1(C)C(=O)N(Cc2ccc(OC)cc2OC)c2ccc(Cl)cc21`, the “activation” value was -0.627% (inactive).
Same read-out and setting: under `CS(=O)(=O)CCNCc1ccc(-c2ccc3ncnc(Nc4ccc(OCc5cccc(F)c5)c(Cl)c4)c3c2)o1` stands 5.28% (inactive); under `CN(C)C(=O)C1(N2CCCCC2)CCN(CC[C@@]2(c3ccc(Cl)c(Cl)c3)CN(C(=O)c3ccccc3)CCO2)CC1`, -8.34% (inactive); under `CCCCCCCCCCCCc1ccc(O)cc1`, 2.04% (inactive).
With `CCCCCCCCOc1ccccc1C(=O)Nc1ccc(C(=O)OCC[N+](C)(CC)CC)cc1`, the “activation” value is -0.217% (inactive).
`CC(C)(C)C(=O)OCOC(=O)C1N2C(=O)CC2S(=O)(=O)C1(C)C` (configuration not stated): the “activation” value was 0.279% (inactive).
The same measure, in the same setting: under `O=S1(=O)CC(Cl)(Cl)C(Cl)(Cl)C1` stands -2.08% (inactive).
